Autofluor counter: flagged as autofluorescent in microsphere protease counterscreen | AID 624483 | compound autofluorescence counterscreen, microsphere flow cytometry; stronger effect = higher value | actives 3.1% (n = 360,000) | fluorescence intensity (concentration not given with the values); in the data active = fluorescence intensity above about 16000; inconclusive = no clear call, values can overlap the other calls
Anthrax LF inh2: anthrax lethal factor protease inhibition; P15917; multiplex microsphere protease cleavage assay, LF; inhibition, % at 10 µM; actives 0.12% (n = 360,000); AID 588501; note: plate controls were buffer without enzyme for full effect and enzyme alone for no effect
BoNT F protease: blocks Botulinum neurotoxin F light chain protease; Multiplex microsphere protease cleavage assay, flow cytometry; actives 0.22% (n = 360,000); inhibition, % at 10 µM; in the data active = inhibition above about 35%, passing the limit was not always enough; inconclusive = no clear call, values can overlap the other calls; note: plate controls were buffer without enzyme for full effect and enzyme alone for no effect
MazEF act: MazEF (E. coli) toxin RNase activation; FAM/BHQ RNA-DNA oligo cleavage fluorescence, 5 h; activation, % at 20 µM; actives 0.32% (n = 350,000); AID 504720; in the data active = activation above about 50%
Target sequence (P0AE70 whole entry, looked up): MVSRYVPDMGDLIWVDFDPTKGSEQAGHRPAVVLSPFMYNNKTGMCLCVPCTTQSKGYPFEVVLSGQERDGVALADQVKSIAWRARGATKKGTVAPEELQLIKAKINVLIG
BoNT-A LC inh2: blocks Botulinum neurotoxin A light chain protease; multiplex microsphere protease substrate cleavage, flow cytometry; inhibition, % at 10 µM; actives 0.17% (n = 360,000); AID 588499; note: plate controls were buffer without enzyme for full effect and enzyme alone for no effect
Starred values were filed as active, the others as inactive; u = inconclusive; x = no result given; + = active, no number. Rows were chosen to be rich in hits. Some 3.6% of all compounds tested hit in one or more screens of this group. Cut-off read from the data, not from the text of the source, unless noted: active = inhibition above about 30%; inconclusive = no clear call, values can overlap the other calls; inactive = below that.

SMILES	Autofluor counter	Anthrax LF inh2	BoNT F protease	MazEF act	BoNT-A LC inh2
CC(=O)Nc1ccc(Cl)c(C(N)=O)c1	19829*	0.1	-1.8	-5.0	-0.9
COc1ccc(OCc2ccc(C(=O)NN)cc2)cc1	19696*	-0.9	-2.9	-5.4	-0.3
O=C(Nc1ccc2c(c1)C(=O)N(c1ccccc1)C2=O)C1CCCO1 (stereo not given)	21610*	-5.0	-0.3	2.2	u
COc1ccc(C(=O)NCc2ccc(N3CCN(C)CC3)cc2)cc1	3554	23.4	30.8	5.0	3.9
Cc1ccc(S(=O)(=O)N2C[C@@H]3[C@H]4CC[C@H](C4)[C@@H]3[C@@H](C)[C@@H]2c2ccn(Cc3ccccc3)c2)cc1	3030	-0.1	3.7	0.5	-0.8
O=S(=O)(c1ccc(Cl)c(Cl)c1)N1CCc2nc3ccccc3n2CC1	17740*	6.5	-4.2	-26.7	0.2
CN1/C(=C/C=C/c2n(C)c3cc([N+](=O)[O-])c([N+](=O)[O-])cc3[n+]2C)C(C)(C)c2ccccc21	2852	u	u	16.9	u
O=c1n(S(=O)(=O)c2cccc3cccnc23)c2ccccc2n1S(=O)(=O)c1cccc2cccnc12	20693*	-0.6	7.8	-14.8	6.7
CCNC(=S)NNC(=O)c1cc(-c2cc(C)ccc2C)nc2ccccc12	19654*	-1.2	2.9	2.9	1.2
COC(=O)Cc1ccc(NC(=S)N2CCC(Cc3ccccc3)CC2)cc1	3997	7.4	1.0	0.0	-0.8
COc1nc(C#N)nc(N(C)C)n1	20512*	-2.1	-0.6	7.9	-0.5
CCN(CC(=O)Nc1ccc(OC)cc1)CC(=O)Nc1cccc(S(=O)(=O)N2CCOCC2)c1	3802	2.7	-0.2	0.9	0.1
CCOC(=O)COc1ccc2ccccc2c1/C=C/[N+](=O)[O-]	2441	6.5	-1.8	4.8	10.9
COC(=O)c1ccc(CSc2nc(N)cc(N)n2)cc1	23371*	-2.6	-0.1	8.8	0.4
CN(CC(=O)Nc1ccc(Cl)c(C(F)(F)F)c1)CC(=O)NC1CCCCC1	5580	-0.4	-3.4	-8.4	-0.7
COc1ccc(C2c3c(oc4ccccc4c3=O)C(=O)N2Cc2ccncc2)cc1OC (stereo not given)	x	x	x	7.0	x
Cc1cccc(-c2noc(CCC(=O)NCC3CCCO3)n2)c1 (stereo not given)	23287*	1.4	-1.2	4.2	0.3
CCOC(=O)CSc1nnc2c3ccccc3n(CC)c2n1	4353	9.1	u	4.4	-2.2
CS(=O)(=O)N(CC(=O)N1CCCC1)c1ccc(Cl)cc1Cl	2937	21.1	4.1	-2.5	1.9
O=C(O)CNS(=O)(=O)c1ccc(F)cc1	21439*	0.6	-0.2	12.3	0.0
CCOC(=O)N1CCN(C(=O)c2ccc(C)c(S(=O)(=O)Nc3cccc(C)c3C)c2)CC1	9944	1.9	-16.1	1.2	u
COc1ccc(/C(C)=N/NC(=O)CNC(=O)Cc2ccccc2)c(OC)c1	3753	20.9	38.5*	-2.4	2.2
CCC(=O)c1ccc(OC)c(OC)c1OCc1ccccc1	2975	-10.8	0.1	8.1	0.6
O=C(Nc1c2c(nn1-c1ccc(F)cc1)CS(=O)(=O)C2)C12CC3CC(CC(C3)C1)C2	24380*	-1.7	-3.4	1.7	u
COc1ccc(CNC(=O)Cn2nc(-c3ccc4c(c3)OCCO4)ccc2=O)cc1	7997	-1.7	-3.1	-9.5	0.2
SMILES	Autofluor counter	Anthrax LF inh2	BoNT F protease	MazEF act	BoNT-A LC inh2
COc1ccc2c(c1)c1ncn(CCN3CCCCC3)c(=O)c1n2C	10891	-6.3	2.3	4.6	-0.4
COc1ccc(Cc2nnc(SCC(=O)NCCc3ccccc3)o2)cc1	21339*	-0.9	-7.3	0.9	u
CC(=O)Nc1nonc1NC(=O)CSc1ncn[nH]1	21267*	-3.4	-4.9	-0.8	-5.1
CC(=NCc1cccnc1)c1c(O)n(-c2ccccc2)c(=O)[nH]c1=O	20066*	-3.4	-3.6	-10.0	-2.2
NC(=O)c1cc2ccc(O)cc2oc1=NCc1ccccc1	11165	1.3	-1.6	785.0*	0.3
N#C/C(=C\c1ccco1)Sc1nc2ccccc2s1	23761*	-1.5	-0.7	-0.8	0.0
Nc1c(C(=O)NCc2ccccc2)nnn1Cc1ccccc1	4719	-12.6	-10.7	-1.2	-2.2
CCOC(=O)c1nnn(-c2nonc2N)c1CSc1ccccc1	22923*	-0.7	3.8	5.5	0.7
S=C(Nc1ccc(Cl)c(Cl)c1)NC1CCCCC1	21140*	0.7	-4.8	22.1	-1.7
COc1cc(C(=O)NCc2ccccc2Cl)ccc1OCC(=O)N1CCOCC1	5241	-2.1	-4.9	0.2	-2.4
Cc1cnn(CCC(=O)NNC(=S)Nc2cccc(Cl)c2)c1	21961*	0.1	5.9	-14.5	3.3
Cc1cccc(NC(=O)C2CCN(c3nccc(C)n3)CC2)c1	20388*	-12.0	-3.8	-5.0	u
O=C(NCC1CC1)c1cccs1	4832	-9.3	-14.4	x	-0.2
CCOC(=O)C1CCCN(C(=O)CN2C(=O)c3ccccc3C2=O)C1 (stereo not given)	20127*	-1.3	-0.6	0.2	u
CC(=O)c1cccc(OCC(O)CN2CCN(C(=O)c3ccco3)CC2)c1 (stereo not given)	3602	-3.1	-9.4	3.4	-2.8
CC(=O)c1cccc(NC(=O)c2csc(-n3nc(C)cc3C(F)(F)F)n2)c1	22022*	0.5	-0.6	-1.6	u
CC1=C(C(=O)Nc2ccccc2C)C2(CCCC2)C(C(N)=O)C(=O)N1 (stereo not given)	19911*	2.2	-4.6	4.8	-0.5
CC(=O)C1=CCC(c2ccc(C)o2)N(S(=O)(=O)c2ccc(C)cc2)C1 (stereo not given)	6017	0.8	-0.9	x	0.1
O=C(Nc1ncccc1O)c1ccc(S(=O)(=O)Nc2ccccc2)cc1	5746	3.9	11.5	-3.6	2.8
COc1ccc(C(=O)N(CCCO)C(C)C(=O)NC2CCCCC2)cc1OC (stereo not given)	21753*	1.0	3.6	4.6	u
CCOc1ccc(N2C(=O)c3cccnc3C2Nc2ccc(Cl)cc2)cc1 (stereo not given)	21889*	0.4	1.1	-1.5	1.9
CNC[C@H]1Oc2c(NC(=O)C3CC3)cccc2C(=O)N([C@H](C)CO)C[C@@H]1C	3981	0.7	6.4	4.0	0.2
COc1ccc(-n2c(SCC(N)=O)nnc2-c2ccco2)cc1	4762	-13.6	u	4.6	-2.9
O=C(N=c1ccn(-c2nc3ccccc3nc2NS(=O)(=O)c2ccc(Cl)cc2)cc1)c1cccs1	5100	-4.4	-2.2	92.2*	-0.1
Cc1ccc(C(=O)C(OC(=O)CNC(=O)c2ccc(Cl)cc2)c2ccccc2)cc1 (stereo not given)	21549*	-0.5	4.8	4.0	u
Cc1ccc(C2CC(=O)Nc3sc(C(N)=O)c(N)c32)cc1 (stereo not given)	21762*	-0.9	0.0	1.7	1.3
Cc1nn(CCCC(=O)Nc2cc(Oc3ccc(F)cc3)cc([N+](=O)[O-])c2)c(C)c1[N+](=O)[O-]	7997	0.4	-0.6	-6.8	0.3
Cc1cc(Nc2ccccc2Cl)nc(-c2ccccc2O)n1	4056	2.8	35.9*	1.0	0.3

Source: PubChem (several laboratories)
